Screening data deposited in PubChem by National Center for Advancing Translational Sciences (NCATS).
In the library only some 18% were active in any assay of this set; here they are far more common.
CtBP-E1A blk: blocks the CtBP interaction with E1A; AlphaScreen GST-E1A/His-CtBP binding, 1536-well; hits give low values; activity change, % (test concentration not listed); 340,000 tested, 0.49% active; in the data active means activity change below about -65%; inconclusive means mostly about -30% to -63%
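Homogeneous bead-based format: GST-tagged E1A captured on glutathione donor beads, His-tagged CtBP on nickel acceptor beads; compounds precede bead addition by 2 h at 37 °C.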
IL1B secr inh: inhibitors of inflammasome signaling (IL-1 beta secretion). THP-1 LPS/ATP IL-1B secretion, AlphaLISA, 16 h; hits give low values. activity change, % at 57.5 µM. 360,000 tested, 4.7% active. AID 743279; in the data active means activity change below about -50%; inconclusive means mostly about -30% to -49%
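Secreted IL-1B measured by AlphaLISA bead assay after 16 h compound exposure of THP-1 cells; compounds (final up to 57.5 uM) added 1 h before LPS (250 ng/mL) and ATP (1.25 mM) stimulation; lower signal means less secretion.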
TDP1 block: inhibitors of human tyrosyl-DNA phosphodiesterase TDP1; Q9NUW8; recombinant TDP1, AlphaScreen DNA substrate cleavage; Potency, µM (top dose mostly 130 µM), most hits filed as inhibitors; 350,000 tested, 0.28% active; further: nearly all actives have a fitted effect of over 40% in size
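E. coli-derived human Tdp1, 1 nM final. Cpd preinc 15 min RT; substrate 15 nM final, 5 min RT; AS bead mix 10 ug/ml final, 10 min RT. Signal loss = tyrosine-FITC cleavage. No-enzyme wells = max signal.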
DT40 TDP1 CPT: DT40-hTDP1 cell growth loss with CPT. chicken DT40 Tdp1-/-;hTDP1 cells + 20 nM CPT, ATP luminescence, 48 h. Potency, µM (highest dose often 46.2 µM), most hits filed as inhibitors. 420,000 tested, 12% active. AID 686979; further: nearly all actives have a fitted effect of over 55% in size
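Chicken DT40 Tdp1-/- cells complemented with human TDP1, 400 cells/well, exposed to compounds plus 20 nM camptothecin for at least 48 h at 37 C; viability read as ATP content by CellTiter-Glo luminescence.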
Six1-Eya2 inh: blocks human Six1 binding to Eya2 | AlphaScreen GST-Six1/His-Eya2 binding, biochemical; hits give low values | 360,000 tested, 0.56% active | AID 651725 | Q15475+O00167 | activity change, % (test concentration not listed); in the data active means activity change below about -65%; inconclusive means mostly about -30% to -63%
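Six1/Eya2 binding was read as AlphaScreen signal after compounds were pinned into GST-Six1 plus His-tagged Eya2 (5X stock 250/500 nM) in pH 8.0 Tris/NaCl/TCEP buffer, beads added, then incubated 1 h, 37 C, dark.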
DT40 TDP1 no CPT: qHTS for Inhibitors of human tyrosyl-DNA phosphodiesterase 1 (TDP1): qHTS in cells in absence of CPT; Potency, µM (highest dose often 46.2 µM), most hits filed as inhibitors; DT40 Tdp1-/- hTDP1 cells, no CPT, ATP luminescence, 48 h; 420,000 tested, 15% active; further: nearly all actives have a fitted effect of over 55% in size
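Stably hTDP1-transfected Tdp1-null chicken DT40 cells were treated with library compounds minus camptothecin and grown for at least 48 hr at 37 °C, after which cellular ATP was quantified by luminescence.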
Each line names hits and unclear results; the compound was inactive in the other large screens. Unless noted, the call rests on the fitted dose curve; in most records, active means well fitted curve in the direction sought with a large enough effect; inconclusive means small, poorly fitted or top-dose-only effect, or another doubt; inactive means no such curve, though single readings can be large; an effect the other way counts as inactive or inconclusive.

Cc1cc(C)c(NC(=O)Nc2ccccc2)c(C)n1	none
CCCOc1ccccc1N/C(=N\S(=O)(=O)c1ccc(C)cc1)Nc1nc(C)cc(C)n1	DT40 TDP1 CPT inconclusive, DT40 TDP1 no CPT 15µM (no result: TDP1 block)
O=C(c1ccco1)N1CCN(CC(O)COc2ccc3oc4ccccc4c3c2)CC1 (configuration not stated)	DT40 TDP1 CPT 18.4µM, DT40 TDP1 no CPT inconclusive
COc1ccc(C2CC(=O)C(C=NCC(C)C)=C(O)C2)cc1 (configuration not stated)	none (no result: CtBP-E1A blk, TDP1 block)
CNC(=S)NCCCc1ccccc1	none (no result: CtBP-E1A blk)
CCCCCc1cc(O)c2c(C)cc(=O)oc2c1	DT40 TDP1 CPT 23µM, DT40 TDP1 no CPT 16µM
COc1ccc(C)cc1NC(=O)CCCN1C(=O)C(c2ccccc2)Oc2cccnc21 (configuration not stated)	DT40 TDP1 CPT inconclusive, DT40 TDP1 no CPT inconclusive
COc1ccc2c(c1)CC(C(=O)Nc1c(C)cc(C)cc1C)CO2 (configuration not stated)	DT40 TDP1 CPT inconclusive, DT40 TDP1 no CPT inconclusive (no result: CtBP-E1A blk, IL1B secr inh, Six1-Eya2 inh)
Cc1[nH]n(-c2ccccc2)c(=O)c1C(=O)Nc1ccccc1	DT40 TDP1 CPT 8.2µM, DT40 TDP1 no CPT 16µM
Nc1cc(=O)[nH]c(=O)n1-c1ccc(Cl)cc1	none (no result: TDP1 block)
COc1ccc(Cl)cc1N/C(N)=N/c1nc(C)cc(C)n1	none
COc1cccc(-c2ccc3c(c2)O[C@@H](CN(C)Cc2cncnc2)[C@@H](C)CN([C@H](C)CO)S3(=O)=O)c1	DT40 TDP1 CPT 23.1µM, DT40 TDP1 no CPT 9.2µM (no result: TDP1 block)
O=S(=O)(NCc1ccccc1)c1ccccc1Br	none
Cc1ccccc1Nc1nn2c(=O)c3ccc(C(=O)N4CCCC(C)C4)cc3nc2s1 (configuration not stated)	DT40 TDP1 CPT 14.6µM, DT40 TDP1 no CPT 16.4µM
Cc1ccc(C(=O)c2cc([N+](=O)[O-])ccc2N2CCOCC2)cc1C	DT40 TDP1 CPT 1.5µM, DT40 TDP1 no CPT 0.73µM
COc1ccc(S(=O)(=O)N=C2C=C(C)C(=O)C(C)=C2)cc1	DT40 TDP1 CPT 15µM, DT40 TDP1 no CPT 21µM
C/C(=N\NC(N)=O)c1c(F)cccc1F	none
CCCCN1CCNC[C@@H]1Cc1ccc(O)cc1	none (no result: CtBP-E1A blk)
CCNC(=O)NC(=O)C(C)SCc1ccccc1C (configuration not stated)	none
CC(C)C[C@H]1CNC(=S)N1C[C@H]1CCCN1C[C@H](Cc1ccc(O)cc1)N1C[C@H](Cc2ccc(O)cc2)N(CCc2ccccc2)C1=S	IL1B secr inh inconclusive, DT40 TDP1 CPT inconclusive, DT40 TDP1 no CPT inconclusive (no result: TDP1 block)
Cc1noc(C)c1S(=O)(=O)N(C)C[C@H]1Oc2c(NC(=O)NC(C)C)cccc2C(=O)N([C@H](C)CO)C[C@@H]1C	none
COc1cc(Nc2ncc3c(n2)CCN(Cc2cc(F)cc(F)c2)C3)cc(OC)c1	DT40 TDP1 CPT 4.6µM, DT40 TDP1 no CPT 3.7µM (no result: CtBP-E1A blk, IL1B secr inh, Six1-Eya2 inh)
CCNC(=O)NC(=O)c1csc([N+](=O)[O-])c1	none
COc1ccc(CCN=C(NS(=O)(=O)c2ccc(Cl)cc2)c2ccccc2)cc1	IL1B secr inh -66, DT40 TDP1 CPT inconclusive, DT40 TDP1 no CPT inconclusive (no result: CtBP-E1A blk)
CCOC(=O)Cc1nnc(NC(=O)C(CC)Sc2nncn2C)s1 (configuration not stated)	none
O=C(O)C1Nc2c(O)cccc2C2C=CCC12 (configuration not stated)	CtBP-E1A blk -82, DT40 TDP1 CPT inconclusive, DT40 TDP1 no CPT inconclusive (no result: TDP1 block)
Cc1ccc2c(c1)N(S(=O)(=O)c1cc(-c3onc(C)c3C)ccc1C)CCO2	IL1B secr inh inconclusive, DT40 TDP1 CPT 23µM, DT40 TDP1 no CPT 9.2µM
Cc1nn(C)c(-c2n[nH]c(=S)n2Cc2ccco2)c1Cl	none
